Bioassay records (PubChem BioAssay)
In the library only some 7.9% were active in any assay of this set; here they are far more common.
FMDV inh = foot and mouth disease virus antiviral activity | FMDV antiviral cell-based qHTS | hit rate 1.2% among 410,000 | Potency, µM (highest dose often 57.9 µM), actives largely listed as inhibitors; calls by dose curve; tested in HEK293T cells; note: read-out not given here; nearly all actives have a fitted effect of over 45% in size
HCMV inh = human cytomegalovirus inhibition | HFF cells, HCMV-luciferase reporter, 72 h; stronger effect = lower value | activity change, negative = inhibition, % at 57.5 µM | hit rate 4.5% among 410,000; in the data active = activity change below about -60%; inconclusive = no clear call, values can overlap the other calls; inactive = above about -39%
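Luciferase read-out from HCMV-luciferase-infected HFFs (MOI 1 PFU/cell) 72 h post infection at 37C; compounds added after 16 h cell attachment; activity normalized between buffer-only basal and Salinomycin (10uM) inhibitor controls.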
LASV entry inh = blocks Lassa virus binding to or entry into cells. Lassa virus pseudotype entry inhibition, cell reporter. Potency, µM (series often up to 37.9 µM), usual class: inhibitors. hit rate 1.2% among 300,000. AID 540256; calls by dose curve; tested in HEK293 cells; note: nearly all actives have a fitted effect of over 50% in size
HCV inh = inhibitors of hepatitis C virus infection. Potency, µM (highest dose often 41.8 µM), usual class: inhibitors. Huh7.5.1 HCVcc-Cre infection, luciferase reporter, 44 h. hit rate 3.4% among 340,000. AID 651820; active = well fitted inhibition curve with a large enough effect; inconclusive = small, poorly fitted or top-dose-only effect, or another doubt; inactive = no such curve, though single readings can be large or run the other way
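Antiviral activity was scored by luciferase reporter output from cells infected with HCVcc-Cre (~0.5 moi) in presence of compound, 44 h infection period, cells seeded 1,000/well 4 h prior.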
Marburg entry inh = inhibitors of Marburg virus binding or cell entry; Potency, µM (highest dose often 37.8 µM), usual class: inhibitors; Marburg virus pseudotyped entry inhibition, cell reporter; hit rate 1.8% among 300,000; calls by dose curve; tested in HEK293 cells
A number is an active result; 0 = inactive; ? = inconclusive; - = no result given; + = active, no number; [ ] = remark or other dose.

SMILES | FMDV inh | HCMV inh | LASV entry inh | HCV inh | Marburg entry inh
COc1ccc(/C=C/C(=O)OCC(=O)c2ccc3c(c2)NC(=O)CO3)c(OC)c1 | 0 | ? | - | 11.2µM | -
OC(CC#CCN1CCCCCC1)(c1ccccc1)C1CCCC1 (stereo not given) | 0 | 0 | - | 0 | -
O=C(CSc1nnc(Cc2cccs2)n1-c1ccccc1)NC1CCCCC1 | 0 | 0 | 14.1µM | 0 | 0
O=C1COc2ccc(C(=O)CCl)cc2N1 | 25.1µM | 0 | 0 | ? | ?
N#CC1=C(N)C(C#N)(C#N)[C@H](c2c(F)cccc2F)[C@H]2CC3(CC=C12)OCCO3 | ? | -106.7 | 0 | 0 | ?
Cc1ccc(S(=O)(=O)NCC2COc3ccccc3O2)cc1 (stereo not given) | 0 | 0 | 0 | 0 | 0
Cc1ccc2c(c1N)C(=O)c1ccccc1C2=O | 0 | 0 | - | 0 | -
CC(=O)Nc1sc2c(c1C#N)CCCC2 | 0 | 0 | 0 | 11.2µM | 0
Cc1cc(=O)n(CC(=O)NCc2ccc(OC(C)C)cc2)c2c1c(C)nn2-c1cccc(F)c1 | 0 | 0 | 0 | - | -
CCC(=O)N1c2ccccc2CC1C(=O)NCCc1ccccc1C (stereo not given) | 0 | 0 | 0 | - | -
COc1cccc(OC)c1C(=O)Nc1sc2c(c1C#N)CCC2 | 0 | 0 | ? | 0 | 0
NNc1nc(-c2ccccc2)cc(-c2ccccc2O)n1 | 0 | 0 | 0 | ? | ?
O=S(Cc1ccc(Br)cc1)Cc1nnc(SCc2ccc(Br)cc2)n1-c1ccccc1 (stereo not given) | 15.8µM | -80.1 | ? | 5.01µM | ?
Clc1nc(-c2ccccc2)cc(-c2ccccc2)n1 | 0 | 0 | 0 | ? | ?
Cc1c(C(=O)N2CCCCC2)c(S(=O)(=O)N2CCC(C)CC2)c(C)n1C | 0 | + | 0 | 0 | ?
O=C(O)c1cc(Oc2ccc([N+](=O)[O-])cc2)cc(Oc2ccc([N+](=O)[O-])cc2)c1 | 0 | - | - | - | -
Cc1cc2n(n1)C(c1ccccc1)Nc1ccccc1-2 (stereo not given) | 0 | 0 | ? | 25.1µM | 0
Cc1cc(Cl)ccc1NC(=O)Cn1nc(C)c2c(C)n(-c3ccccc3)nc2c1=O | 0 | 0 | 0 | - | -
CC(C)CC(=O)Nc1ccc2c(c1)OCO2 | 0 | 0 | ? | 0 | ?
CC1N=C2c3ccccc3N=C(SCC(=O)NCCc3ccccc3)N2C1=O (stereo not given) | 0 | 0 | 0 | - | -
COc1cccc(CNC(=O)C2=C(C)C(=O)OC23CCN(C(C)=O)CC3)c1OC | 0 | 0 | 0 | - | -
Fc1ccc(NC(=S)Nc2cccc(Cl)c2)cc1 | 0 | -73.1 | 0 | ? | 0
COc1ccc(C)cc1N(C(=O)c1ccccc1)c1nc2ccccc2s1 | 0 | 0 | 0 | 15.8µM | ?
CCCc1nn(C)c(C(=O)Nc2cccc(Cl)c2)c1Cl | 0 | -64.0 | 0 | ? | 0
Nc1nc(-c2ccccc2)cc(-c2ccccc2O)n1 | - | -96.2 | 0 | 0 | 0
SMILES | FMDV inh | HCMV inh | LASV entry inh | HCV inh | Marburg entry inh
CCc1nc2cc(C(=O)N3CCC[C@H]3CO)cc(NC(=O)c3ccccc3OC)c2n1C | 0 | - | - | - | -
COc1ccc2cc3cc(C(=O)NCc4ccco4)oc3nc2c1 | 0 | 0 | ? | ? | 0
CC(Sc1nc(N)cc(=O)[nH]1)C(=O)Nc1sc2c(c1C#N)CCCC2 (stereo not given) | ? | -66.2 | ? | ? | ?
COC(=O)c1cc(CNC(=O)c2ccc(N(C)C)cc2)cc(NC(=O)c2ccccc2Cl)c1 | 0 | - | - | - | -
CCOC(=O)C(C)Oc1cc(C)cc2oc(=O)c3c(c12)CCCC3 (stereo not given) | ? | 0 | ? | 10µM | ?
CCOc1ccc(CNC(=O)C2Cc3ccccc3N2C(=O)CC)cc1 (stereo not given) | 0 | 0 | 0 | - | -
CCC(C)c1ccc(NC(=O)c2[nH]c(C)c(C(C)=O)c2C)cc1 (stereo not given) | 0 | 0 | 0 | ? | ?
COc1ccc(C(CCNCc2ccc(N(C)C)cc2)c2ccccc2OC)cc1 (stereo not given) | ? | 0 | 16µM | ? | ?
CCOC(=O)Nc1ccc2c(c1)C(=NNC(N)=S)c1ccccc1-2 | ? | ? | ? | ? | 12.6µM
COc1ccccc1NC(=O)C(=O)NCC(c1cccnc1)N1CCc2ccccc2C1 (stereo not given) | 0 | 0 | 0 | - | -
CCN(Cc1ccccc1)S(=O)(=O)c1cc(Br)cc2c1N(C(=O)C1CC1)CC2 | 0 | ? | 0 | - | ?
O=C1c2cccc3c(N4CCCCC4)ccc(c23)C(=O)N1c1ccccc1O | 0 | -95.6 | - | ? | -
COc1ccc(CC(C)NCCC(c2ccccc2)c2ccccc2)cc1 (stereo not given) | 0 | 0 | - | ? | -
COc1ccccc1C(=O)COC(=O)c1ccc(-n2cnnn2)cc1 | 0 | 0 | 0 | 10µM | 0
CCCCOc1cc(C(=O)NCCN(CC)CC)c2ccccc2n1 | 0 | 0 | 13µM | 0[8.37 µM] | 10.3µM
Cc1ccc2onc(CNC(=O)N3CCN(c4cc(Cl)ccc4C)CC3)c2c1 | 0 | 0 | 0 | - | -
O=C(O)C[C@H](NC(=O)COc1ccc(Cl)cc1Cl)C(=O)O | - | - | - | - | 0
CSc1nnc(CCNC(=O)c2ccc(-c3cccc(F)c3)cc2)n1-c1ccc(F)cc1 | 0 | - | - | - | -
CCN(CC)CCCNC(=O)c1cc(Nc2ccc(OC)cc2OC)nc2ccccc12 | 0 | 0 | - | 0 | -
